# In PubChem BioAssay AID2012 (Sanford-Burnham Center for Chemical Genomics, 2009):
# Among all 290,000 compounds or so, about 2,700 (0.93%) were called active. How the calls were made is not given here. For the sample, actives were picked, then their nearest neighbours and some compounds at random.
# Molecular target: Eukaryotic translation initiation factor 4H (Homo sapiens) (UniProt Q15056)
# Assay: eIF4H binding inhibition – biochemical, uHTS, fluorescence polarization, translation initiation inhibitor project, primary screen (AID 2012);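 further: calls also rest on retests at 20 µM and on dose response follow-up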
# Details: eIF4H fluorescence polarization binding assay, stronger effect = higher value
SMILES,inhibition (at 35 µM),"inhibition (confirmation average, at 20 µM) [%]"
O=C(c1ccc[nH]c1=S)N1CCN(S(=O)(=O)c2ccc(Br)cc2Cl)CC1,-10.2% (inactive),–
CCC(C)Cn1c(O)cc2nn(-c3nc4ccccc4s3)c(=O)c-2c1C (configuration not stated),89.6% (active),–
COc1ccc(Cc2nnc(NC(=O)Cc3cccs3)s2)cc1,71.3% (active),–
S=C(NCc1ccco1)Nc1ccc2c(c1)OCCO2,-2.7% (active),51.4
CN1/C(=C\C(=O)c2cccnc2Cl)C(C)(C)c2ccccc21,-6.3% (inactive),–
COc1ccc(-c2nnc3n2CCCCC3)cc1,-12.1% (inactive),–
COc1cc(OC)c(NC(=O)C2CCCN2C(=O)OCc2ccccc2)cc1Cl (configuration not stated),-2% (inactive),–
O=C(NC1CCC(O)CC1)c1ccccc1OCc1ccc(F)cc1 (configuration not stated),4.1% (inactive),–
CCc1ccc(Nc2ncc3c(n2)CC(c2ccco2)CC3=O)cc1 (configuration not stated),-4% (inactive),–
C#CCOc1ccccc1/C=C1/C(=O)ON=C1C,-20.1% (inactive),–
CCN(C(=O)C1CCCN(c2nc(-c3ccc(OC)cc3)no2)C1)c1ccc(OC)cc1 (configuration not stated),-11.8% (inactive),–
COCC1CCN(C(=O)C2CCC(=O)N(Cc3cccc(C(F)(F)F)c3)C2)CC1 (configuration not stated),-2.7% (inactive),–
Cc1c(CC(=O)NCCCCCC(=O)O)c(=O)oc2cc3occ(-c4ccccc4)c3cc12,6% (inactive),–
COc1cc(C(=O)N2CCN(C)CC2)cc(OC)c1OC,-6.9% (inactive),–
Cc1cc2oc(=O)cc(CN(C)Cc3ccc(OC(F)F)cc3)c2cc1Cl,-2.2% (inactive),–
COc1ccc(NC(=O)CN(C)C(=O)CNC(=O)C2CCCCC2)cc1,-4% (inactive),–
Cc1cccc(N=C2NC(=O)/C(=C/c3cn(C)c4ccccc34)S2)c1,2.5% (inactive),–
O=C(Nc1nonc1-c1ccc(Cl)cc1)c1ccco1,-12.8% (inactive),–
NC(=O)c1c(NC(=O)c2ccccc2)sc2c1CCCC2,-0.5% (inactive),–
O=C(N/N=C/c1c(Cl)[nH]c2ccccc12)c1sc2ccccc2c1Cl,-8.2% (inactive),–
O=C(Nc1nnc(SCc2ccccc2)s1)c1ccco1,6% (inactive),–

SMILES,inhibition (at 35 µM),"inhibition (confirmation average, at 20 µM) [%]"
CN(CC1CCCN(CCc2cccc(C(F)(F)F)c2)C1)C(=O)c1ccc2nc[nH]c2c1 (configuration not stated),-2% (inactive),–
O=C(CN1C(=O)c2cccnc2Oc2ccc(Cl)cc21)Nc1ccc(F)cc1,-8.2% (inactive),–
Cc1ccc(N2C(=O)C3C4C=CC(CC4)C3C2=O)cc1Br (configuration not stated),-2.9% (inactive),–
Cc1ccc(-n2c(C)cc(C(=O)CN3C(=O)C(=O)N(C4CCCC4)C3=O)c2C)cc1,1.2% (inactive),–
O=C(CSCc1ccccc1)N1CCc2ccccc21,2.4% (inactive),–
Cc1cccc(NS(=O)(=O)c2ccc(C(=O)NCC(C)(C)N3CCOCC3)cc2)c1C,-0.1% (inactive),–
CCC1C(=O)NCCN1C(=O)c1ccc2nc(Cc3ccc(OC)cc3)oc2c1 (configuration not stated),-1.1% (inactive),–
CCOC(=O)/C=c1\s/c(=C\c2ccccc2OC)c(=O)n1CC(=O)N1CCOCC1,5.6% (inactive),–
Cc1cc(/C=C2\SC(=Nc3ccc(N4CCOCC4)cc3)N(C)C2=O)c(C)n1-c1cccnc1,2.5% (inactive),–
Cc1ccccc1NC(=O)CN1C(=O)N/C(=C\c2cccn2-c2cccc(C(=O)O)c2)C1=O,89.1% (active),86.1
COC(=O)c1sccc1NC(=O)COc1ccc(Cl)cc1,-2% (active),90
CCOc1cccc(=O)c2c(C)n(CC3CCCO3)c(C)c12 (configuration not stated),79.5% (active),–
CCN(CC)c1ccc(/C=N/NC(=O)c2cnccn2)c(O)c1,1.5% (inactive),–
Nc1c(C(=O)c2cccs2)sc2nsc(SCCN3CCCCC3)c12,47.9% (inactive),–
COc1ccc(CCNC(=O)C(=O)NCC2OCCN2S(=O)(=O)c2cccs2)cc1OC (configuration not stated),-4.1% (inactive),–
CC(Oc1ccccc1)C(=O)Nc1c2c(nn1-c1ccccc1)CS(=O)C2 (configuration not stated),-8.2% (inactive),–
CCOc1ccccc1/C=c1\sc2nc(-c3ccco3)nn2c1=O,81.8% (active),–
COc1ccc(NC(=O)CCN2C(=O)/C(=C/c3ccc4c(c3)OCO4)SC2=S)cc1,5.7% (inactive),–
CCC1S/C(=N/N=C/c2ccco2)NC1=O (configuration not stated),9.4% (inactive),–
Cc1ccc(NC(=O)CCC(=O)c2ccc(Br)cc2)cc1,-5% (inactive),–
COc1ccc(S(=O)(=O)N2CCOC2CNC(=O)C(=O)NCc2ccc(F)cc2)cc1 (configuration not stated),-9.2% (inactive),–

SMILES,inhibition (at 35 µM),"inhibition (confirmation average, at 20 µM) [%]"
COC(OC)c1ccnc(SCc2ccccc2Cl)n1,2% (inactive),–
O=C(CCN1C(=O)c2ccccc2C1=O)Nc1cccc(F)c1,0.6% (inactive),–
Cc1ccc(-n2c(C)cc(/C=N/Nc3ccc([N+](=O)[O-])cn3)c2C)c(C)c1,6.6% (inactive),–
O=C1CN(C(=O)c2ccccc2F)C(c2ccc(F)cc2)c2cc(F)ccc2N1 (configuration not stated),-4.2% (inactive),–
O=C(COC(=O)C12CC3CC(CC(C3)C1)C2)NCc1ccco1,50.9% (active),92.2
CCCc1cc(=O)n2[nH]c(C)c(-c3ccc(Cl)cc3)c2n1,11.3% (inactive),–
COC(=O)c1cnn2c(C(F)(F)F)cc(-c3ccco3)nc12,-0.4% (inactive),–
COc1ccc(-c2csc(Nc3ccc(O)cc3)n2)cc1,9.7% (inactive),–
CN(Cc1ccccc1)CC(O)COc1ccc(CNCc2cc3ccccc3s2)cc1 (configuration not stated),-2% (inactive),–
CCOC(=O)C(C)Sc1nnc(CSc2nc3nc(C)cc(C)n3n2)o1 (configuration not stated),-7.5% (inactive),–
Cc1ccc(Cc2cnc(N)s2)o1,65.8% (active),93.7
COc1cccc(NC(=S)NCc2ccco2)c1,22.2% (inactive),–
CC(Sc1nc(-c2ccccc2)cc(C(F)(F)F)n1)C(=O)Nc1ccc2c(c1)OCO2 (configuration not stated),4.8% (inactive),–
Cc1cc(=O)n2[nH]c(-c3sccc3-n3c(C)ccc3C)cc2n1,93.9% (active),97.8
CCN(CC(=O)Nc1ccc(C)c(S(=O)(=O)N(C)C)c1)Cc1ccccc1,6.5% (inactive),–
COc1ccc(S(=O)(=O)Nc2ccc(F)cc2)c(C)c1C,7.4% (inactive),–
CS(=O)(=O)N1CCCC(C(=O)Nc2ccccc2C(F)(F)F)C1 (configuration not stated),-2% (inactive),–
CN(C(=O)C1CCN(c2ncnc3c2nc2n3CCCCC2)CC1)C1CCCCC1,-2.5% (inactive),–
c1ccc(C2=Nc3cccc4cccc(c34)N2)cc1,-0.5% (inactive),–
